These results are taken from PubChem BioAssay (Tox21).

Values joined by “and” are separate entries in the source; they are usually repeats but may differ in a detail not shown here. Equal values may be shown once. Results filed as inconclusive are left out. Where a structure was tested more than once in an assay, its records may differ in their call. Active and inactive are the calls of the source. Calls come from the whole dose curve; as a rule, active = well fitted curve in the direction sought with a large enough effect in the repeat runs; inconclusive = weak or mixed curves; inactive = no such curve, though single readings can be large; an effect the other way counts as inactive or inconclusive.

Test [1] in a line: qHTS RealTime-Glo MT Cell Viability Assay in HepG2 cells - 8 hour (AID 1224873). Note: nearly all actives have a fitted effect of over 55% in size. Note: potency is the fitted concentration of half-maximal effect. An outline of the steps:
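HepG2 cells mixed with RealTime-Glo MT reagents (NanoLuc plus cell-permeant prosubstrate) were seeded at 600 cells/well, incubated 5 h at 37 C/5% CO2, then pinned with compounds in DMSO; nonlytic luminescence tracked viability during 40 h treatment.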

Test [2] can be described thus: qHTS RealTime-Glo MT Cell Viability Assay in HEK293 cells - 40 hour (AID 1224874). Note: nearly all actives have a fitted effect of over 50% in size. Note: potency is the fitted concentration of half-maximal effect. Particulars: RealTime-Glo luminescence; max response: stronger effect = lower value. An outline of the steps:
(§1)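 600 cells/well were plated with the nonlytic NanoLuc/prosubstrate reagent, pre-incubated 5 h, then given 23 nL of compound in DMSO. Incubation at 37 C for 40 h, with luminescence from viable-cell-reduced substrate read repeatedly from 0 h.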
Background: qHTS replaces the single test concentration by a dilution series.

The nature of test [3]: A CellTox Green Cytotoxicity Assay to monitor cytotoxicity in HepG2 cells - 16 hour (AID 1224876). Note: nearly all actives have a fitted effect of over 45% in size. Note: potency is the fitted concentration of half-maximal effect. An outline of the steps:
(§2)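 HepG2 cells, 600/well, preincubated 5 h with CellTox Green dye, then exposed to Tox21 compounds in DMSO at 37 C for up to 40 h. Dead-cell DNA fluorescence read at the indicated time point.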

A short description of test [4]: qHTS RealTime-Glo MT Cell Viability Assay in HepG2 cells - 32 hour (AID 1224877). Note: nearly all actives have a fitted effect of over 55% in size. Note: potency is the fitted concentration of half-maximal effect. An outline of the steps: (§3)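 Cells + NanoLuc/prosubstrate dispensed (600 cells/well) → 5 h at 37 C/5% CO2 → compounds in DMSO transferred → 40 h incubation at 37 C, luminescence read at 0, 8, 16, 24, 32, 40 h.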
The nature of test [5]: A CellTox Green Cytotoxicity Assay to monitor cytotoxicity in HepG2 cells - 24 hour (AID 1224878). Note: nearly all actives have a fitted effect of over 45% in size. Note: potency is the fitted concentration of half-maximal effect. An outline of the steps:
as §2

The nature of test [6]: A CellTox Green Cytotoxicity Assay to monitor cytotoxicity in HepG2 cells - 40 hour (AID 1224879). Note: nearly all actives have a fitted effect of over 40% in size. Note: potency is the fitted concentration of half-maximal effect. An outline of the steps:
as §2

Test [7] in a line: qHTS RealTime-Glo MT Cell Viability Assay in HEK293 cells - 0 hour (AID 1224880). Note: top concentration of the series differs between compounds; nearly all actives have a fitted effect of over 45% in size. An outline of the steps: as §1
A short description of test [8]: A CellTox Green Cytotoxicity Assay to monitor cytotoxicity in HEK293 cells - 32 hour (AID 1224881). Note: nearly all actives have a fitted effect of over 40% in size. Note: potency is the fitted concentration of half-maximal effect. An outline of the steps: (§4)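 HEK293 cells, 600/well, were preincubated 5 hours and then exposed to compounds at 37 C for up to 40 hours. A cell-impermeant cyanine dye staining dead-cell DNA was read by fluorescence at 0, 8, 16, 24, 32 and 40 h time points.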
A short description of test [9]: A CellTox Green Cytotoxicity Assay to monitor cytotoxicity in HepG2 cells - 32 hour (AID 1224883). Note: nearly all actives have a fitted effect of over 50% in size. Note: potency is the fitted concentration of half-maximal effect. An outline of the steps:
as §2

Test [10] in a line: A CellTox Green Cytotoxicity Assay to monitor cytotoxicity in HEK293 cells - 8 hour (AID 1224884). Note: nearly all actives have a fitted effect of over 35% in size. Note: potency is the fitted concentration of half-maximal effect. An outline of the steps: as §4
The nature of test [11]: qHTS RealTime-Glo MT Cell Viability Assay in HepG2 cells - 16 hour (AID 1224885). Note: nearly all actives have a fitted effect of over 50% in size. An outline of the steps:
as §3

Test [12] is described as follows: qHTS RealTime-Glo MT Cell Viability Assay in HEK293 cells - 24 hour (AID 1224886). Note: nearly all actives have a fitted effect of over 50% in size. Note: potency is the fitted concentration of half-maximal effect. An outline of the steps:
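Tox21 10K qHTS, HEK293, 600 cells/well, RealTime-Glo reagent co-dispensed with cells; 5 h preincubation, compound by pintool, 37 C, luminescence at 0–40 h.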

A short description of test [13]: qHTS RealTime-Glo MT Cell Viability Assay in HEK293 cells - 8 hour (AID 1224887). Note: nearly all actives have a fitted effect of over 50% in size. Note: potency is the fitted concentration of half-maximal effect. An outline of the steps:
as §1

Test [14] in a line: qHTS RealTime-Glo MT Cell Viability Assay in HepG2 cells - 0 hour (AID 1224889). Note: nearly all actives have a fitted effect of over 50% in size. An outline of the steps: as §3
Test [15] in a line: qHTS assay to identify small molecule antagonists of the estrogen receptor alpha (ER-alpha) signaling pathway using the BG1 cell line in the presence of 0.1 nM 17-beta-estradiol - cell viability counter screen (AID 1259241). Note: nearly all actives have a fitted effect of over 40% in size. An outline of the steps: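 Estradiol-stimulated (0.1 nM) VM7Luc4E2 cells exposed to compounds 22 hr; viability measured by fluorescence of cleaved CellTiter-Fluor substrate after 30 min.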

A short description of test [16]: qHTS assay to identify small molecule antagonists of the androgen receptor (AR) signaling pathway using the MDA cell line in the presence of 0.5 nM R1881 - cell viability counter screen (AID 1259242). Note: nearly all actives have a fitted effect of over 45% in size. Note: potency is the fitted concentration of half-maximal effect. An outline of the steps: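 MDA-kb2 cells (MMTV-luciferase, AR/GR responsive) were treated with compounds plus 0.5 nM R1881 (final) for 16 hr at 37C, 0% CO2. Viability was then read in the same wells as live-cell protease fluorescence (CellTiter-Fluor, 30 min).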

Test [17] can be described thus: A CellTox Green Cytotoxicity Assay to monitor cytotoxicity in HEK293 cells - 24 hour (AID 1224875). Note: nearly all actives have a fitted effect of over 45% in size. Note: potency is the fitted concentration of half-maximal effect. An outline of the steps: as §4
Test [18] is described as follows: A CellTox Green Cytotoxicity Assay to monitor cytotoxicity in HepG2 cells - 0 hour (AID 1224882). Note: nearly all actives have a fitted effect of over 35% in size. An outline of the steps:
as §2

A short description of test [19]: A CellTox Green Cytotoxicity Assay to monitor cytotoxicity in HEK293 cells - 16 hour (AID 1224888). Note: nearly all actives have a fitted effect of over 35% in size. Note: potency is the fitted concentration of half-maximal effect. An outline of the steps: as §4
Test [20] in a line: A CellTox Green Cytotoxicity Assay to monitor cytotoxicity in HepG2 cells - 8 hour (AID 1224890). Note: nearly all actives have a fitted effect of over 45% in size. Note: potency is the fitted concentration of half-maximal effect. An outline of the steps: as §2
% is set by controls: 0 for no effect and ±100 for the full control effect.

Regarding `CC(=O)Nc1ccc(C(=O)CCl)cc1`, the Potency result in [1], in test [3], in test [7], in test [10], in test [11] and in test [13] was “inactive” each time. Also, the Potency entry in test [14] and in test [15] was “inactive” in each case. For the same compound, the Potency in test [2] was 21.9 µM (active); in [4], “inactive and 21.9 µM (active)”; in [5], “inactive and 21.9 µM (active)”; in [6] it was “inactive and 19.5 µM (active)”; in test [8], “inactive and 15.5 µM (active)”; in [9] it was “inactive and 19.5 µM (active)”. For the same compound, the Potency entry in test [12] is “inactive and 19.5 µM (active)”; in test [16], “inactive and 54.5 µM (active)”. Also, in test [2], the max response is 19.7% (inactive).

Turning to `O=Cc1ccc(Cl)cc1`, the Potency entry in test [1], in [17], in [3], in test [4], in test [5] and in [6] was “inactive” each time. In addition, the Potency entry in [7], in test [8], in test [18], in test [9], in test [10] and in [11] was “inactive” in each case. Also, the Potency entry in [12], in [13], in [19], in test [14], in [20] and in test [16] was “inactive” each time. Moreover, the max response in [2] is -1.8% (inactive).

In the case of `CCC(C)(Oc1ccc(C2(c3ccc(OC(C)(CC)C(=O)O)cc3)CCCCC2)cc1)C(=O)O` (stereo not given), the Potency entry in test [1], in test [17], in test [3], in test [4], in test [5] and in test [6] was “inactive” in each case. The Potency entry in test [7], in [8], in test [18], in test [9], in [10] and in test [11] was “inactive” each time. The Potency entry in test [12], in test [13], in [19], in test [14], in test [20] and in test [15] was “inactive” in each case. Moreover, the Potency result in [16] is “inactive”. Further, in test [2], the max response is 8.3% (inactive).

Regarding `Nc1nc(=S)c2[nH]cnc2[nH]1`, the Potency entry in test [1], in test [17], in test [3], in test [4], in test [5] and in test [6] was “inactive” each time. In addition, the Potency result in [7], in [8], in test [18], in test [9], in test [10] and in test [11] was “inactive” each time. Further, the Potency entry in test [13], in [19], in test [14], in test [20], in [15] and in test [16] was “inactive” throughout. Further, the Potency in test [2] was 21.3 µM (active) and 19.5 µM (active) and 26.8 µM (active); in test [12], 21.9 µM (active).

With `CC(C)(C)c1ccc(O)c(C(C)(C)C)c1`, the Potency was 38.9 µM (active) in test [1]; 38.7 µM (active) in test [2]; 21.8 µM (active) and 34.7 µM (active) in test [17]; 48.8 µM (active) and 43.6 µM (active) in test [3]; 48.8 µM (active) and 43.6 µM (active) in [5]; 48.8 µM (active) and 43.6 µM (active) in test [6]. In addition, the Potency in test [8] was 24.4 µM (active) and 34.7 µM (active); in test [9], 48.8 µM (active) and 43.6 µM (active); in test [10] it was 43.5 µM (active); in test [12] it was 38.7 µM (active); in test [13] it was 34.5 µM (active); in [19] it was 24.4 µM (active) and 34.7 µM (active). In addition, the Potency in test [20] was 48.8 µM (active) and 49 µM (active). In addition, the max response in test [2] was -25% (inactive). For the same compound, the Potency entry in test [7], in test [18], in test [14], in [15] and in [16] was “inactive” each time.
